In PubChem BioAssay (NCATS):
Inconclusive results are not listed. Where a call stands in place of a potency, no number is given. Activity calls are given as the source filed them. Unless noted, calls follow the shape of the dose curve; as a rule, active = well fitted curve in the direction sought with a large enough effect; inconclusive = small, poorly fitted or top-dose-only effect, or another doubt; inactive = no such curve, though single readings can be large; an effect the other way counts as inactive or inconclusive.

Experiments:
[1] = biological target: Mitogen-activated protein kinase 10 (Mus musculus) (UniProt Q61831); assay: JNK3 AlphaScreen Assay (AID 530; active = well fitted curve in either direction with a large enough effect, not every such curve was filed as active;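 also: kinase came from lysate of stimulated human HepG2 cells; signal reports phosphorylation of biotinylated GST-cJun 1-79 at Ser73 with 10 µM ATP; series mostly up to about 57 µM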)
Method in brief: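 qHTS titrations with 15 min compound pre-incubation before adding ATP (10 uM final). Read-out: AlphaScreen of Ser73-phosphorylated biotin-GST-cJun using HepG2 lysate JNK3 activated by IL-1β and TNFα.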

[2] = biological target: Cytochrome P450 3A4 (Homo sapiens) (UniProt P08684); assay: qHTS Assay for Inhibitors and Substrates of Cytochrome P450 3A4 (AID 884); also: potency is read from the fitted curve at half-maximal effect; nearly all actives have a fitted effect of over 50% in size
Cytochrome P450 3A4 (Homo sapiens), sequence (P08684 whole entry, looked up): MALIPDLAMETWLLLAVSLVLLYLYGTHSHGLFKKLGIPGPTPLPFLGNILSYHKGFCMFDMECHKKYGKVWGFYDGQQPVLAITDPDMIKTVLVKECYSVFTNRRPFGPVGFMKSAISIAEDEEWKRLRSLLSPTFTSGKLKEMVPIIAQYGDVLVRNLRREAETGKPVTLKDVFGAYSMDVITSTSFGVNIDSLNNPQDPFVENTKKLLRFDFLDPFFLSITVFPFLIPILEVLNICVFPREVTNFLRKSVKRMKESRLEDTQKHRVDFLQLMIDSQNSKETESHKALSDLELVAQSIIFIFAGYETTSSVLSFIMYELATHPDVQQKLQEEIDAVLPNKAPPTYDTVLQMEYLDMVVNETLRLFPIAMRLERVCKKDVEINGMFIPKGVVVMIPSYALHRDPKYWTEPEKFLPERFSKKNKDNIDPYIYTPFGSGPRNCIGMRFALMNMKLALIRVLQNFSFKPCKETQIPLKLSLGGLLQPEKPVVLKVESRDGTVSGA
Method in brief: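 Luminescent readout of luciferin produced by CYP3A4 (20 nM) dealkylation of Luciferin-PPXE, 25 uM (its KM). NADPH-driven reaction ran 60 min at RT after 10 min compound preincubation; data scaled to 57 uM ketoconazole as 100% inhibition.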

[3] = biological target: Cytochrome P450 3A4 (Homo sapiens) (UniProt P08684); assay: qHTS Assay for Activators of Cytochrome P450 3A4 (AID 885); also: nearly all actives have a fitted effect of over 65% in size
Method in brief: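 Activators are scored by enhanced luminescence from CYP3A4 conversion of luciferin-PPXE (25uM, equal to KM) to luciferin, after 60 min at RT with an NADPH-regenerating system.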

CC1(C(=O)NCC2CC2)C=CC2(CCCCC2)N1C(=O)c1ccccc1 (stereo not given)
outcome [1]: inactive | Potency [2]: 7.94 µM (active) | Potency [3]: inactive

CN(C)C(=O)[C@H]1C[C@@H]1[C@H](NC(=O)OCc1ccccc1)c1ccccc1
outcome [1]: inactive | Potency [2]: 7.94 µM (active) | Potency [3]: inactive

CCCCCCN(C(=O)CCCCCN1C(=O)NC(c2ccc(C(C)(C)C)cc2)C(C(=O)OCc2ccccc2)=C1C)C(C(=O)NCCCC)c1ccc(OCC(=O)OC)c(C(=O)OC)c1 (stereo not given)
outcome [1]: inactive | Potency [2]: 1.26 µM (active) | Potency [3]: inactive

COC(=O)c1ccc(C(NC(=O)OCc2ccccc2)/C(I)=C/[C@@H](C)C(=O)NCc2ccc(OC)c(O)c2)cc1 (stereo not given in full)
outcome [1]: inactive | Potency [2]: 3.16 µM (active) | Potency [3]: inactive

CCC[C@@H]1C[C@@]1(CCC)[C@@H](NC(=O)c1ccccc1)c1ccc(C(=O)OC)cc1
outcome [1]: inactive | Potency [2]: 6.31 µM (active) | Potency [3]: inactive

CCCCNC(=O)C(c1ccc(OCC(=O)OC)c(C(=O)OC)c1)N(CCc1ccccc1)C(=O)CCCCCN1C(=O)NC(c2ccc(-c3ccccc3)cc2)C(C(=O)OCc2ccccc2)=C1C (stereo not given)
outcome [1]: inactive | Potency [2]: 5.01 µM (active) | Potency [3]: inactive

Cc1nn(-c2ccccc2)nc1CNC(=O)C(C)Cc1ccccc1 (stereo not given)
outcome [1]: inactive | Potency [2]: 2.51 µM (active) | Potency [3]: inactive

C=C(N(C)C)[C@]1(C)C[C@H]1[C@H](NC(=O)CNC(=O)OCc1ccccc1)c1ccccc1
outcome [1]: inactive | Potency [2]: 7.94 µM (active) | Potency [3]: inactive

CC(=O)N1C2(C=CC1(C)C(=O)NCc1ccccn1)CCCCC2 (stereo not given)
outcome [1]: inactive | Potency [2]: 12.6 µM (active) | Potency [3]: inactive

COC(=O)c1ccc(C(NC(=O)OCc2ccccc2)/C(C)=C/[C@@H](C)C(=O)NCCN2CCOCC2)cc1 (stereo not given in full)
outcome [1]: inactive | Potency [2]: 3.16 µM (active) | Potency [3]: inactive
